Screening results as filed in PubChem.
Most compounds without a hit are left out; they make up all but 10% or so of the library.
RORgamma inh: qHTS for inhibitors of ROR gamma transcriptional activity | AID 2551, 2010 | Potency, µM (series often up to 53.6 µM), inactives show top-dose activity change, negative = inhibition, most hits filed as inhibitors | Drosophila S2 Gal4-RORgamma UAS-luciferase reporter, 20 h | Nuclear receptor ROR-gamma (Mus musculus), P51450 | hit rate 5.4% among 310,000; also: % is scaled to controls: 0 for no effect and ±100 for the full control effect; nearly all actives have a fitted effect of over 60% in size
Target sequence (P51450 whole entry, looked up, the tested form may be a part): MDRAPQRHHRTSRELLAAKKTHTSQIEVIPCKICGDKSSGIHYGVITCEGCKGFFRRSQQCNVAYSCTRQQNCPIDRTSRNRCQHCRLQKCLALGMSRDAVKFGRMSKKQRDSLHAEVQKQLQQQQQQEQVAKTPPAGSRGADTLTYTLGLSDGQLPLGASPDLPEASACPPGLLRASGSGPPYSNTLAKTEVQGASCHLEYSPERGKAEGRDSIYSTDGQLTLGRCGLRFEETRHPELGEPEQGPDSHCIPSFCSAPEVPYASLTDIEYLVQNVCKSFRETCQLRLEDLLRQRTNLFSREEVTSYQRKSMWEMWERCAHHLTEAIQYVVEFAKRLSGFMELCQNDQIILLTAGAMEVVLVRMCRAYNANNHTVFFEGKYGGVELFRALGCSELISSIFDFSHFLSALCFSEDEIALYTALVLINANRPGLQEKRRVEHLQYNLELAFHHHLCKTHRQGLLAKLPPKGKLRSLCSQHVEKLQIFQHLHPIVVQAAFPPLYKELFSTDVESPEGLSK
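ROR gamma transcriptional activity was tracked as Gal4-UAS luciferase output in stably transfected Drosophila Schneider cells, with compound added 1 hr before 700 uM copper sulfate induction and a 20 hr ambient-temperature incubation.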
SW480 rerep: A quantitative high throughput screen for small molecules that induce DNA re-replication in SW480 colon adenocarcinoma cells | SW480 DNA re-replication, Hoechst DNA content imaging, 48 h | hit rate 1.8% among 340,000 | Potency, µM (highest dose often 46.1 µM), without a hit: at the highest dose re-replication activation, most hits filed as activators; also: % of control where 0% means no effect; nearly all actives have a fitted effect of over 55% in size
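Per well, 250 cells were exposed to pinned compound for 48 hr. Nuclear DNA was visualised with Hoechst (40 min, 37 C) and total object intensity recorded by fluorescence scanning.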
Gal4-VP16 FLuc: VP16 counterscreen qHTS for inhibitors of ROR gamma transcriptional activity; Drosophila S2 Gal4-VP16 UAS-luciferase, luminescence, 20 h; Potency, µM (doses to about 53.6 µM), for inactives: at the highest dose activity, negative = inhibition, hits mostly inhibitors; hit rate 3.5% among 310,000; AID 2546, 2010;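 also: Gal4-VP16 expression switched on by copper sulfate through the metallothionein promoter; % is scaled to controls: 0 for no effect and ±100 for the full control effect; nearly all actives have a fitted effect of over 50% in size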
KB-3-1 cytotox: qHTS assay for MDR1-selective chemotherapeutics: Primary screen using the parental adenocarcinoma cell KB-3-1 | Potency, µM (top dose mostly 46.1 µM), hits mostly cytotoxic | hit rate 1.4% among 400,000 | KB-3-1 viability, CellTiter-Glo ATP luminescence, 72 h; also: % is scaled to controls: 0 for no effect and ±100 for the full control effect; nearly all actives have a fitted effect of over 60% in size
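Parental KB-3-1 adenocarcinoma cells in phenol-red-free DMEM with 10% FBS were pin-treated with compounds at several concentrations, incubated 72 h at 37 °C, and viability read by CellTiter-Glo luminescence; concentration-effect curves were fitted after normalization.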
KB-V1 cytotox: qHTS assay for MDR1-selective chemotherapeutics: Primary screen using the drug-selected MDR subline cells KB-V1 | Potency, µM (top dose mostly 46.1 µM), most hits filed as cytotoxic | hit rate 3.4% among 400,000 | AID 1347076, 2019 | KB-V1 MDR cells viability, CellTiter-Glo, 72 h; also: % is scaled to controls: 0 for no effect and ±100 for the full control effect; nearly all actives have a fitted effect of over 60% in size
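Potencies derive from concentration-effect curves fitted to normalized luminescence (CellTiter-Glo) of KB-V1 cells treated for 72 h at 37 degrees C in phenol-red-free DMEM containing 10% FBS.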
MCF10A rereplic: A quantitative high throughput screen for small molecules that induce DNA re-replication in MCF 10a normal breast cells. hit rate 2.9% among 350,000. MCF 10A DNA re-replication, Hoechst nuclear intensity, 48 h. Potency, µM (series often up to 46.1 µM), for the others: at the highest dose activity, positive = re-replication, hits mostly activators; also: % of control where 0% means no effect; nearly all actives have a fitted effect of over 50% in size
Active calls of the source: *; i = inactive; ? = inconclusive; / = not tested or not shown; [ ] = remark or other dose. Calls follow the shape of the dose curve; as a rule, active = well fitted curve in the direction sought with a large enough effect; inconclusive = small, poorly fitted or top-dose-only effect, or another doubt; inactive = no such curve, though single readings can be large; an effect the other way counts as inactive or inconclusive. Potency is read from the fitted curve at half-maximal effect.

SMILES	RORgamma inh	SW480 rerep	Gal4-VP16 FLuc	KB-3-1 cytotox	KB-V1 cytotox	MCF10A rereplic
Nc1ccc(Cl)cc1Cl	-1%	/	-2%	/	/	/
O=C(COc1ccc(Cc2ccccc2)cc1)c1ccc(F)cc1	?	/	-14%	i	i	?
OCCN=c1cc(-c2ccccc2)oc2ccc(Cl)cc12	2%	?	-12%	?	16µM*	?
C=C1C[C@]23CC[C@H]4C(CO)(CO)C[C@@H](O)C[C@@]4(C)[C@@H]2CC[C@H]1C3	27%	/	?	/	/	/
O=C(/C=C/[C@H]1O[C@@H](n2ccc(=O)[nH]c2=O)[C@H](O)[C@@H]1O)N[C@@H](Cc1ccccc1)C(=O)O	/	/	/	i	i	/
Cc1[nH]c2ccccc2c1/C=N/NC(=S)NC(C)C	2.5µM*	-1%	7.1µM*	i	?	-3%
CC(OC(=O)C1CCN(S(=O)(=O)c2ccc(C(C)(C)C)cc2)CC1)C(=O)N1CCOCC1 (configuration not stated)	/	1%	/	i	16µM*	?
C=CC(=O)Nc1cccc(Nc2nc(N[C@H]3CC[C@H](N(C)C)CC3)nc3c2ncn3C(C)C)c1	/	?	/	18µM*	i	?
Cc1nc(SCC(=O)c2cc(C)n(C3CC3)c2C)c2ccccc2n1	/	/	/	i	?	/
Cc1ccc2nc(-c3cccc(Cl)c3)c(Cc3ccccc3)n2c1	/	/	/	i	21µM*	/
Nc1cc(S(=O)(=O)N2CCCCC2)ccc1N1CCCCC1	/	-3%	/	?	18µM*	4%
COc1ccccc1CCNC(=O)c1c(N)[nH]c(C(=O)c2ccccc2)c1-c1ccc(Br)cc1	/	/	/	?	15µM*	/
COc1cccc(NC(=S)NC(=O)c2cncc(Br)c2)c1	/	18µM*	/	?	i	16%
Cc1cccc(C)c1-n1nnnc1C(c1ccnc2ccccc12)N(Cc1ccccc1)Cc1ccccc1 (configuration not stated)	/	/	/	?	i	/
Cc1ccc(NC(=S)Nc2ccc(OC(F)F)c(Cl)c2)cc1Cl	13µM*	1%	?	21µM*	21µM*	?
CCOC(=O)C(C)On1c(-n2nc(C)cc2C)nc2ccccc2c1=O (configuration not stated)	2.5µM*	-4%	6.3µM*	i	i	2%
Cc1ccc(NC(=O)CCC(=O)N/N=C/c2ccccc2O)cc1	4µM*	11%	11µM*	i	i	1%
COc1cc(C(=O)OCC(=O)NC2CCCC2)cc(NC(=O)c2ccco2)c1OC	2%[10 µM]	-10%	5%	i	4.6µM*	2%
CC(Oc1ccc(Cl)cc1Cl)C(=O)Nc1ccncc1 (configuration not stated)	-29%	-8%[9.22 µM]	20µM*	i	9.2µM*	?
CSc1nnc(-c2sccc2-n2cccc2)o1	-13%	-1%	-12%	i	i	0%
S=C(NC1CC1)N1CCN(c2ccc(Cl)cc2)CC1	-37%	-3%	10%	i	i	7%
COc1ccc(NC(=S)Nc2nc(CC(=O)Nc3ccccc3OC)cs2)cc1	1.8µM*	?	4.5µM*	?	8.2µM*	21µM*
C=C1C=C(C)n2ncc(C(=O)Nc3cccc(C(=O)Nc4cccc(C(F)(F)F)c4)c3)c2N1	/	/	/	?	i	/
COc1ccc(Cl)cc1C(=O)NC(=S)Nc1ccccc1N1CCOCC1	/	-16%	/	?	i	11%
COC(=O)c1cccc(-c2ccc(C(c3c(C)[nH][nH]c3=O)c3c(C)[nH][nH]c3=O)o2)c1	11µM*	?	-15%	i	?	?
SMILES	RORgamma inh	SW480 rerep	Gal4-VP16 FLuc	KB-3-1 cytotox	KB-V1 cytotox	MCF10A rereplic
CCC(C)OC(=O)/C(C#N)=C/c1ccc(-c2ccc(Br)cc2)o1 (configuration not stated)	/	/	/	i	i	/
COc1ccc(C)cc1NC(=O)c1cc2c(s1)CCC2	33%	-52%	2%	i	?	14%
COc1cc(C(=O)Oc2cccc(/C=N/NC(=O)c3cc(C)[nH]n3)c2)cc(OC)c1OC	37%	1%	-5%	i	i	3%
CC(C)=CCc1cc([C@@H]2COc3c(ccc4c3C=CC(C)(C)O4)C2)c(O)cc1O	/	5%	/	i	i	5.2µM*
CNc1ccc(Br)cc(C(=O)/C=C/c2cccc(OC)c2OC)c1=O	?	-19%	?	i	i	1%
C=CCn1c(COc2ccc(F)cc2)nnc1SCC(=O)c1c[nH]c2c(CC)cccc12	-10%	1%	-15%	i	13µM*	6%
CCc1ccc(OCCCn2c(CCNC(=O)C3CCCCC3)nc3ccccc32)cc1	/	/	/	i	i	/
CC(C)C1C(=O)N(Cc2cn(CCC3OCCO3)nn2)CCS(=O)(=O)N1Cc1ccc(-c2ccc(F)cc2Cl)cc1 (configuration not stated)	/	/	/	i	i	/
NC(=O)COc1cccc2cccnc12	5%	-3%	-3%	i	i	17%
CC(C)(CNC(=O)c1cc(-c2ccc(Cl)s2)nc2ccccc12)N1CCOCC1	/	23µM*	/	i	i	?
CCOc1ccc(CNCc2c(C(=O)O)n(Cc3ccc(OC)cc3)c3ccccc23)cc1	/	/	/	?	i	/
CCOC(=O)c1c(C)n(C)c2ccc(OC)c(NC(=O)CN3CCC(C(=O)OCC)CC3)c12	2%	-20%	-3%	i	?	-3%
Cc1cc(C2=NNC(=NC3CC3)SC2)c(C)n1-c1ccccc1F	1.1µM*	?	0.71µM*	?	i	18µM*
C/C(=N\NC(=O)c1c(Br)c(C)nn1C)c1ccc(NC(=O)C(C)Oc2ccc(Cl)cc2C)cc1 (configuration not stated)	?	9%	?	i	i	16µM*
COc1ccc(C(=O)Nc2ccccc2N2CCOCC2)cc1[N+](=O)[O-]	-5%	-105%	-3%	i	21µM*	3%
O=[N+]([O-])c1ccc2c(c1)C=CC2	/	/	/	i	i	/
C=CCNC1=C(Cl)C(=O)c2ccccc2C1=O	13µM*	?	?	?	?	?
Cc1cc(C)cc(NC(=O)C2CCN(S(=O)(=O)c3ccc4c(c3)NC(=O)C(C)S4)CC2)c1 (configuration not stated)	36%	-27%	-6%	i	i	18%
